Hits are enriched below; roughly 0.4% of the tested compounds scored in any of these assays.
TRPML1 agonist: activates the human TRPML1 channel. Q9GZU1. TRPML1-expressing cells, Ca2+ dye fluorescence, FDSS. activation, % (concentration not given with the values). 410,000 compounds, 0.12% hits; in the data active = activation above about 50%; inconclusive = mostly about 30% to 49%; also: 0% is about no effect
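Tet-induced TRPML1-DL cells, 1,500 per well, cultured overnight, were loaded with a no-wash Ca2+ dye for 45–90 min. Calcium fluorescence was recorded on the FDSS for 110 s after compound addition, before the EC80 agonist (4 uM 54-4) was added.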
TRPV1 ag: agonists of human vanilloid receptor 1 (TRPV1). activation, % at 8.33 µM. TRPV1-expressing cells, Fluo-8 calcium influx, agonist mode. AID 540275. 320,000 compounds, 0.19% hits; in the data active = activation above about 80%; inconclusive = between about 30% and that limit; also: 0% is about no effect
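Fluo-8 calcium influx in TRPV1-expressing cells, kinetic read (ex 480/em 520 nm). Compound added and read 3 min for agonist activity, followed by capsaicin at EC20 final and 2 min further read for enhancement.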
USP1 inh: blocks the human USP1/UAF1 deubiquitinase complex | O94782 | recombinant USP1/UAF1, Ub-Rhodamine cleavage fluorescence | Potency, µM (doses to about 57.1 µM), without a hit: at the top dose activity change, negative = inhibition, actives largely listed as inhibitors | 390,000 compounds, 0.23% hits | AID 743255; active = well fitted inhibition curve with a large enough effect; inconclusive = small, poorly fitted or top-dose-only effect; inactive = no such curve, though single readings can be large or run the other way; also: potency is read from the fitted curve at half-maximal effect; % is scaled to controls: 0 for no effect and ±100 for the full control effect; nearly all actives have a fitted effect of over 60% in size
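USP1/UAF1 complex at 1 nM was preincubated with compound for 15 min at room temperature, then Ub-Rho substrate (150nM final) was added. Fluorescence (480/540 nm) was read kinetically, 6 reads every 60 seconds.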
TRPML1 blocker: human mucolipin-1 channel inhibition | Q9GZU1 | TRPML1-inducible cells, Ca2+ dye fluorescence, FDSS; stronger effect = lower value; inhibition of EC80 agonist-evoked calcium signal | activity change, negative = inhibition, % (concentration not given with the values) | 390,000 compounds, 0.02% hits | AID 624415; in the data active = activity change below about -50%; inconclusive = between about -30% and that limit;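 also: stimulus is agonist 54-4 at its EC80 concentration; % is scaled to controls: 0 for no effect and ±100 for the full control effect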
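Tet-induced TRPML1-DL cells loaded with Ca8 no-wash calcium dye were read kinetically on FDSS. Compound addition was followed by EC80 agonist 54-4 (4 uM final); inhibition was read over 110 s.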
TRPV1 potentiator: human TRPV1 potentiation; TRPV1-expressing cells, Fluo-8 calcium influx, capsaicin EC20 potentiation; Q8NER1; potentiation, % at 8.33 µM; 320,000 compounds, 0.02% hits; in the data active = potentiation above about 80%; inconclusive = between about 30% and that limit; also: 0% is about no effect
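TRPV1-expressing cells were cultured overnight at 35.5C and loaded with Fluo-8 calcium dye for 40 to 90 min at room temperature. After a 10 s baseline, compound was added and calcium influx was read kinetically for 3 min (ex 480/em 520 nm).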
Numbers without * were called inactive.

For COC(=O)c1ccccc1-c1ccc(/C=N/NC(=O)c2cc3ccccc3o2)o1 the results were TRPML1 agonist 1, TRPV1 ag 5, USP1 inh -18%, TRPML1 blocker 10 and TRPV1 potentiator 22.
`CC(C(=O)NC1CCCC1)N(Cc1ccc2c(c1)OCO2)C(=O)c1snc(C(N)=O)c1N` (stereo not given) gave TRPML1 agonist 0, TRPV1 ag -2, USP1 inh -17%, TRPML1 blocker -19 and TRPV1 potentiator 2.
Screening CC(C)(C)c1ccc(C(=O)Nc2cccc([N+](=O)[O-])c2)cc1 returned TRPML1 agonist 0, TRPV1 ag 84*, USP1 inh -25%, TRPML1 blocker -6 and TRPV1 potentiator -2.
For Cc1c2cc(O)c(=O)cc-2oc2cc(O)c(O)cc12 the results were TRPML1 agonist 24, TRPV1 ag 0, USP1 inh inconclusive, TRPML1 blocker 95 and TRPV1 potentiator -3.
`CC(C)c1ccc(S(=O)(=O)/N=C2\C=C(NS(=O)(=O)c3ccccc3)C(=O)c3ccccc32)cc1` gave TRPML1 agonist 4, TRPV1 ag -3, USP1 inh inconclusive, TRPML1 blocker 6 and TRPV1 potentiator 5.
`CCn1nc(CC(C)C)cc1C(=O)N1CCCC(Nc2ccc(F)cc2)C1` (stereo not given) gave TRPML1 agonist 0, TRPV1 ag inconclusive, USP1 inh -2%, TRPML1 blocker -5 and TRPV1 potentiator -27.
For CC(=O)c1ccc2c(c1)C1C=CCC1C(C(=O)O)N2 (stereo not given) the results were TRPML1 agonist 0, TRPV1 ag 3, USP1 inh 32µM*, TRPML1 blocker 25 and TRPV1 potentiator 3.
`Cc1cc(C(C2C(=O)CC(C)(C)CC2=O)C2C(=O)CC(C)(C)CC2=O)cc(C)c1OC(F)F` gave TRPML1 agonist 0, TRPV1 ag 1, USP1 inh -15%, TRPML1 blocker -22 and TRPV1 potentiator 4.
Screening O=C1c2cccnc2C(Nc2ccc(Br)cc2)N1Cc1cccs1 (stereo not given) returned TRPML1 agonist 0, TRPV1 ag 84*, USP1 inh -6%, TRPML1 blocker 5 and TRPV1 potentiator -27.
CC1=CC(C)(C)N2C(=O)C(=Nc3ccc(O)cc3)c3cccc1c32 was read as TRPV1 ag -1, USP1 inh 3.5µM* and TRPV1 potentiator 9.
For CC(C)(C)c1ccc(C(=O)NCCC(=O)N2CCCC2)cc1 the results were TRPML1 agonist 2, TRPV1 ag 7, USP1 inh -12%, TRPML1 blocker 13 and TRPV1 potentiator -8.
`COc1cc2nc(/C=C/c3ccc(N(C)C)cc3)sc2cc1SC` gave TRPML1 agonist 120*, TRPV1 ag inconclusive, USP1 inh 232%, TRPML1 blocker -12 and TRPV1 potentiator -3.
Screening COc1ccc(N2CCN(C(c3ccccc3)c3nnnn3C(C)C)CC2)cc1 (stereo not given) returned TRPML1 agonist 61*.
Cc1nc(NCCc2ccccc2)c2oc3ccccc3c2n1 was read as TRPML1 agonist 1, TRPV1 ag 82*, USP1 inh -26%, TRPML1 blocker 17 and TRPV1 potentiator -9.
Screening CN1CCc2c(sc(NC(=O)CSc3ccc(F)cc3)c2-c2nc3ccccc3s2)C1 returned TRPML1 agonist 66*, TRPV1 ag inconclusive, USP1 inh 92%, TRPML1 blocker -13 and TRPV1 potentiator 3.
For COc1ccc(N=Nc2ccc(N)nc2N)cc1 the results were TRPML1 agonist 2, TRPV1 ag -2, USP1 inh -15%, TRPML1 blocker -15 and TRPV1 potentiator 25.
CCCC(C)c1nnc(NC(=O)C(=O)OCC)s1 (stereo not given) was read as TRPML1 agonist 0, TRPV1 ag -4, USP1 inh -6%, TRPML1 blocker 7 and TRPV1 potentiator 2.
Cc1ccc(C(=O)CC(=O)c2ccccc2)cc1 was read as TRPML1 agonist 0, TRPV1 ag 81*, USP1 inh -2%, TRPML1 blocker -8 and TRPV1 potentiator -22.
For Cc1cc(C)c2nc(-c3ccccn3)cc(C(=O)NCc3cc(C)n(C)n3)c2c1 the results were TRPML1 agonist 0, TRPV1 ag 87*, USP1 inh -7%, TRPML1 blocker 7 and TRPV1 potentiator -16.
Screening O=C(O)CCN1C(=O)/C(=C/c2ccc(-c3nc4ccccc4s3)o2)SC1=S returned TRPML1 agonist 1, TRPV1 ag 8, USP1 inh 7.1µM*, TRPML1 blocker 4 and TRPV1 potentiator 14.
Screening O=C(NC1CCCC1)c1cccc(NC(=O)c2ccco2)c1 returned TRPML1 agonist 60*, TRPV1 ag -6, USP1 inh -7%, TRPML1 blocker -22 and TRPV1 potentiator 10.
`COc1cc(/C=C(\C#N)C(=O)NCC2CCCO2)ccc1OCCC(C)C` (stereo not given) gave TRPML1 agonist 52*, TRPV1 ag 29, USP1 inh -11%, TRPML1 blocker -19 and TRPV1 potentiator -33.
Screening CCCCN(CCC(=O)O)c1ccc(/C=C/c2ccnc3ccccc23)cc1 returned TRPML1 agonist 99*.
COc1ccc2nc(NC(=O)c3cc(=O)c4ccccc4o3)sc2c1 was read as TRPML1 agonist -1, USP1 inh inconclusive and TRPML1 blocker 12.
COc1ccc(CNC(=O)CCSc2ccc(F)cc2)cc1OC was read as TRPML1 agonist 1, TRPV1 ag 84*, USP1 inh -25%, TRPML1 blocker -12 and TRPV1 potentiator -12.
For Cc1cccc(C)c1N1CCN(C(c2cc3ccccc3o2)c2nnnn2C(C)(C)C)CC1 (stereo not given) the results were TRPML1 agonist 54*.
For CC1(C(=O)NS(=O)(=O)c2ccc(Br)cc2)CCN1C(=O)C/C=C/c1ccccc1 (stereo not given) the results were TRPML1 agonist 0 and TRPML1 blocker -12.
`COc1ccc(Br)cc1/C=N/n1c(-c2ccccc2)n[nH]c1=S` gave TRPML1 agonist 1, TRPV1 ag -6, USP1 inh -6%, TRPML1 blocker 8 and TRPV1 potentiator 80*.
Screening CSC1=NSC2=NC(=O)/C(=C\c3coc4ccccc4c3=O)C(=N)N12 returned TRPML1 agonist 76*, TRPV1 ag inconclusive, USP1 inh 22µM*, TRPML1 blocker -10 and TRPV1 potentiator -5.
O=C(c1cc(-c2cccc(O)c2)on1)N1CCCCC1 was read as TRPML1 agonist 1, TRPV1 ag 7, USP1 inh -9%, TRPML1 blocker 15 and TRPV1 potentiator 10.
Cc1ccc(N2C(N)=C(C#N)C(c3ccsc3)C3=C2CC(C)(C)CC3=O)cc1 (stereo not given) was read as TRPML1 agonist 57*, TRPV1 ag 2, USP1 inh inconclusive, TRPML1 blocker -2 and TRPV1 potentiator -8.
CC(O)(c1ccc(F)c(F)c1)c1nc(-c2ccc(S(C)(=O)=O)cc2)cs1 (stereo not given) was read as TRPML1 agonist 0.

Screening data (PubChem BioAssay)
